Source: paper PMC5700166

Columns and labels:
Assay in all cases: protein-binding microarray (PBM); PBM: ~300 nM protein, 6 mM HEPES pH 7.8, 80 mM KCl, 0.5 mM EDTA, 0.5 mM EGTA, 6% glycerol, 35 ng/ul poly-dIdC, 1% milk, 1 h, room temperature; Ap Aiptasia and Nv Nematostella (sea anemones) / Co Capsaspora / Aq Amphimedon (sponge) / Dm Drosophila / Hu human; RHD is the Rel homology domain; high values mean tight binding
Settings in all cases: dsDNA, one strand shown
GST-Ap-NF-kB RHD = target: T1, GST-Ap-NF-kB RHD (Exaiptasia pallida (Aiptasia), UniProt A0A913YAJ5 2-422)
T1 sequence: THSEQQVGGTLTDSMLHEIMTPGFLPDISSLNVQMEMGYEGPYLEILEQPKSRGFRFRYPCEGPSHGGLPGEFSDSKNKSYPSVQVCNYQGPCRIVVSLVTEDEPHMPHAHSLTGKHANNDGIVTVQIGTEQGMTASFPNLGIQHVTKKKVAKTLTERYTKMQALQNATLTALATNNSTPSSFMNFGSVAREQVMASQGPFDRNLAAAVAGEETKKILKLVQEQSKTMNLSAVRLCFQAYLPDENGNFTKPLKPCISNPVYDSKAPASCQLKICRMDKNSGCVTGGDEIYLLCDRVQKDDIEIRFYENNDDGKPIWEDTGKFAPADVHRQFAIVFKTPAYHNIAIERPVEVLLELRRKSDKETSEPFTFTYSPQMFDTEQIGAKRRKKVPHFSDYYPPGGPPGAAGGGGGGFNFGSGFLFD

[1] = target: T2, GST-Nv-NF-kB (Cys allele) (Nematostella vectensis, UniProt E5G601 2-411)
T2 sequence: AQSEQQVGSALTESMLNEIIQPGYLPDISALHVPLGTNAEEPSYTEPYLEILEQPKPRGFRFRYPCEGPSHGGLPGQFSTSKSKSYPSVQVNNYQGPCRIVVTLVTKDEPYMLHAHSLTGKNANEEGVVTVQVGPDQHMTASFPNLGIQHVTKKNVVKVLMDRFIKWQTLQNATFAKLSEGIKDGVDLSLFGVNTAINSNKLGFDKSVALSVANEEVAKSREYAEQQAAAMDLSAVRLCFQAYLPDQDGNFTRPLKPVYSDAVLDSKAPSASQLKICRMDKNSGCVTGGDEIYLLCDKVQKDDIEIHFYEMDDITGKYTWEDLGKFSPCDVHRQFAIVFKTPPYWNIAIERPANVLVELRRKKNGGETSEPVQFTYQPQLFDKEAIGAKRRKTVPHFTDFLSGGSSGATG

GST-Co-NF-kB = target: T3, GST-Co-NF-kB (Capsaspora owczarzaki, UniProt F1ARL5 200-546)
T3 sequence: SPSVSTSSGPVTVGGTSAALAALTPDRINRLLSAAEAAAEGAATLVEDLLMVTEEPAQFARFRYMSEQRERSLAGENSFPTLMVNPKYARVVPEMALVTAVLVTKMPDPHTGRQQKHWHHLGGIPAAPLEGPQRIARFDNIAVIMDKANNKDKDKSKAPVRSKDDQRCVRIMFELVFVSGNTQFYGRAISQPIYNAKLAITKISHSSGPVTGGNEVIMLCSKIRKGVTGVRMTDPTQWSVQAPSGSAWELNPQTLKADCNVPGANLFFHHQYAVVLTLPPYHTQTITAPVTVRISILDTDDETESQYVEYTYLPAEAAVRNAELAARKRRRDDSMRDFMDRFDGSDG

GST-Dm-Relish = target: T4, GST-Dm-Relish (Drosophila melanogaster, UniProt Q94527 99-473)
T4 sequence: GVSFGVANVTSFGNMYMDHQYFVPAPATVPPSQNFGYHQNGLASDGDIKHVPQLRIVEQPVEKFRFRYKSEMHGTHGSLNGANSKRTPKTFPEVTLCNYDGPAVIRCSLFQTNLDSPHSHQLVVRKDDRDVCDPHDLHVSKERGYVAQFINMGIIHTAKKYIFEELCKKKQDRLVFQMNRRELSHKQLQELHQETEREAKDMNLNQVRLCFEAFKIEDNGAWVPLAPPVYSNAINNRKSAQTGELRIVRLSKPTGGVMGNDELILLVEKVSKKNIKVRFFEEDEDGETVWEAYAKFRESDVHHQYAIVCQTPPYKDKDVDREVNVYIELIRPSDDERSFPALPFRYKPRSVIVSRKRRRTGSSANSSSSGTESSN

GST-Aq-NF-kB = target: T5, GST-Aq-NF-kB (Amphimedon queenslandica, UniProt A9Y5G7 2-389)
T5 sequence: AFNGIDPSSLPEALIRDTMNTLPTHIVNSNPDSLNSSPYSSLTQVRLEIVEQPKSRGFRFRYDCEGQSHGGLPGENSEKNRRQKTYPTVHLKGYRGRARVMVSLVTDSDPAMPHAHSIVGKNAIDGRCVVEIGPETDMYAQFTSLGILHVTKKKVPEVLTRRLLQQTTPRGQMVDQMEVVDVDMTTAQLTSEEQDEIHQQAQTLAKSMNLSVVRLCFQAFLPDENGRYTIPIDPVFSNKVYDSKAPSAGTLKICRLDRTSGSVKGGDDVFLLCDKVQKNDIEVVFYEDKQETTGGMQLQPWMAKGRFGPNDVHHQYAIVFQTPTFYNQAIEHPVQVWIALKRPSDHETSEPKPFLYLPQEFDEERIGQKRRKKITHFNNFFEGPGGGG

| Sequence | binding signal (GST-Ap-NF-kB RHD) | binding signal [1] | binding signal (GST-Co-NF-kB) | binding signal (GST-Dm-Relish) | binding signal (GST-Aq-NF-kB) |
| --- | --- | --- | --- | --- | --- |
| CCGATTAACATCATGGGTGGGAATGATGTTAATCGGGTCTTGATTCGCTTGACGCTGCTG | 1.4 z-score | 1.79 z-score | 2.62 z-score | 1.66 z-score | 2.5 z-score |
| CCGATTAACATCACGTCCCCCCCTGATGTTAATCGGGTCTTGATTCGCTTGACGCTGCTG | 6.32 z-score | 4.27 z-score | 5.34 z-score | 4.38 z-score | 4.49 z-score |
| CCGATTAACATCAGGGACGGAAATGATGTTAATCGGGTCTTGATTCGCTTGACGCTGCTG | 2.7 z-score | 3.44 z-score | 2.07 z-score | – | 2.84 z-score |
| CCGATTAACATCACGGGTTTCCCTGATGTTAATCGGGTCTTGATTCGCTTGACGCTGCTG | 3.92 z-score | 4.58 z-score | 4.46 z-score | 7.38 z-score | 5.5 z-score |
| CCGATTAACATCAAAAAAACCCATGATGTTAATCGGGTCTTGATTCGCTTGACGCTGCTG | 3.72 z-score | 4.44 z-score | 1.87 z-score | 6.31 z-score | 5.47 z-score |
| CCGATTAACATCATAAAATCCCATGATGTTAATCGGGTCTTGATTCGCTTGACGCTGCTG | 2.43 z-score | 2.92 z-score | 1.47 z-score | 6.55 z-score | 3.1 z-score |
| CCGATTAACATCAGATTTTTCCCTGATGTTAATCGGGTCTTGATTCGCTTGACGCTGCTG | 3.33 z-score | 5.35 z-score | 5.52 z-score | 1.54 z-score | 5.5 z-score |
| CCGATTAACATCAGGGAATTGTATGATGTTAATCGGGTCTTGATTCGCTTGACGCTGCTG | 2.85 z-score | 4.78 z-score | 3.1 z-score | 1.21 z-score | 4.7 z-score |
| CCGATTAACATCAAATTCCCAGTTGATGTTAATCGGGTCTTGATTCGCTTGACGCTGCTG | 1.52 z-score | 3.74 z-score | 2.97 z-score | 4.29 z-score | 2.37 z-score |
| CCGATTAACATCAGAACTTCCCATGATGTTAATCGGGTCTTGATTCGCTTGACGCTGCTG | 2.63 z-score | 2.58 z-score | 1.5 z-score | 3.3 z-score | 2.91 z-score |
| CCGATTAACATCAAGGGAATACCTGATGTTAATCGGGTCTTGATTCGCTTGACGCTGCTG | 4.61 z-score | 4.26 z-score | 2.25 z-score | 6.28 z-score | 5.48 z-score |
| CCGATTAACATCAGCGAATTCCCTGATGTTAATCGGGTCTTGATTCGCTTGACGCTGCTG | 3.47 z-score | 4.45 z-score | 2.15 z-score | 2.72 z-score | 3.61 z-score |
| CCGATTAACATCAGGGACAACCCTGATGTTAATCGGGTCTTGATTCGCTTGACGCTGCTG | 3.42 z-score | 4.16 z-score | 1.06 z-score | 3.09 z-score | 5.59 z-score |
| CCGATTAACATCAGCTCCCCCCCTGATGTTAATCGGGTCTTGATTCGCTTGACGCTGCTG | 5.26 z-score | 3.87 z-score | 5.77 z-score | – | 3.99 z-score |
| CCGATTAACATCAGGGGGGGTCATGATGTTAATCGGGTCTTGATTCGCTTGACGCTGCTG | 3.99 z-score | 2.96 z-score | 3.31 z-score | 3.85 z-score | 3.54 z-score |
| CCGATTAACATCAGGGATCCCCATGATGTTAATCGGGTCTTGATTCGCTTGACGCTGCTG | 7.26 z-score | 4.8 z-score | 3.74 z-score | 9.65 z-score | 4.64 z-score |
| CCGATTAACATCAGGGAACTACCTGATGTTAATCGGGTCTTGATTCGCTTGACGCTGCTG | 4.91 z-score | 4.67 z-score | 1.23 z-score | 8.33 z-score | 6.44 z-score |
